From PubChem BioAssay AID1159580 (chemical genetic matrix, 2015)
About 2,000 (36%) of roughly 5,500 compounds were called active. Another 18% or so got no clear call; they are omitted. No stated cut-off is given here; in the data, active means normalized growth mostly below about 0.91 (no sharp cut-off); inconclusive means no clear call, values can overlap the other calls; inactive means mostly above about 0.92. The list shows a part of the results.

Experiment: chemical genetic growth profiling, strain panel (AID 1159580);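 further: tested at 20 µM; growth read once vehicle control cultures reached saturation at 30 °C; 1 = growth at the plate median or of vehicle wells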
Conditions: S. cerevisiae deletion strains, growth OD

Measured: normalized growth

COc1ccc(/C=C/C(=O)c2cc(O)ccc2O)cc1
active: locus YAL021C, strain ccr4, stronger effect = lower value 0.81 | locus YAL026C, strain drs2, stronger effect = lower value 0.224 | locus YAL030W, strain snc1, stronger effect = lower value 0.31 | locus YBL061C, strain skt5, stronger effect = lower value 0.38 | locus YBR009C, strain hhf1, stronger effect = lower value 0.15 | locus YBR023C, strain chs3, stronger effect = lower value 0.314 | locus YBR171W, strain sec66, stronger effect = lower value 0.521 | locus YBR231C, strain swc5, stronger effect = lower value 0.324 | locus YBR279W, strain paf1, stronger effect = lower value 0.242 | locus YCL011C, strain gbp2, stronger effect = lower value 0.15 | locus YCL016C, strain dcc1, stronger effect = lower value 0.227 | locus YCL061C, strain MRC1, stronger effect = lower value 0.167 | locus YCL069W, strain vba3, stronger effect = lower value 0.13 | locus YCR088W, strain abp1, stronger effect = lower value 0.263 | locus YDL005C, strain med2, stronger effect = lower value 0.424 | locus YDL040C, strain nat1, stronger effect = lower value 0.646 | locus YDR001C, strain nth1, stronger effect = lower value 0.344 | locus YDR069C, strain doa4, stronger effect = lower value 0.844 | locus YDR137W, strain rgp1, stronger effect = lower value 0.285 | locus YDR159W, strain sac3, stronger effect = lower value 0.268 | locus YDR195W, strain ref2 0.482 | locus YDR297W, strain sur2, stronger effect = lower value 0.362 | locus YDR334W, strain swr1, stronger effect = lower value 0.172 | locus YDR335W, strain msn5, stronger effect = lower value 0.238 | locus YDR392W, strain spt3, stronger effect = lower value 0.0876 | locus YEL003W, strain gim4, stronger effect = lower value 0.133 | locus YEL037C, strain rad23, stronger effect = lower value 0.617 | locus YEL061C, strain CIN8 (second series), stronger effect = lower value 0.0921 | locus YER015W, strain faa2, stronger effect = lower value 0.429 | locus YER016W, strain bim1, stronger effect = lower value 0.426 | locus YER111C, strain swi4, stronger effect = lower value 0.0945 | locus YER155C, strain BEM2 (second series), stronger effect = lower value 0.106 | locus YFR010W, strain ubp6, stronger effect = lower value 0.685 | locus YGL167C, strain pmr1, stronger effect = lower value 0.894 | locus YGL173C, strain kem1, stronger effect = lower value 0.516 | locus YGL227W, strain vid30, stronger effect = lower value 0.103 | locus YGL240W, strain doc1, stronger effect = lower value 0.48 | locus YGL253W, strain hxk2, stronger effect = lower value 0.172 | locus YHR013C, strain ard1, stronger effect = lower value 0.421 | locus YHR027C, strain rpn1, stronger effect = lower value 0.661 | locus YHR030C, strain SLT2, stronger effect = lower value 0.432 | locus YHR079C, strain IRE1, stronger effect = lower value 0.456 | locus YHR142W, strain chs7, stronger effect = lower value 0.101 | locus YJL092W, strain hpr5, stronger effect = lower value 0.272 | locus YJL095W, strain BCK1 (second series), stronger effect = lower value 0.0826 | locus YJL095W, strain BCK1, stronger effect = lower value 0.427 | locus YJL115W, strain asf1, stronger effect = lower value 0.416 | locus YJL129C, strain trk1, stronger effect = lower value 0.373 | locus YJL154C, strain vps35, stronger effect = lower value 0.613 | locus YJL164C, strain tpk1, stronger effect = lower value 0.152 | locus YJL166W, strain qcr8, stronger effect = lower value 0.141 | locus YJL187C, strain SWE1, stronger effect = lower value 0.269 | locus YJR066W, strain TOR1, stronger effect = lower value 0.465 | locus YKL160W, strain elf1, stronger effect = lower value 0.136 | locus YKR026C, strain gcn3, stronger effect = lower value 0.449 | locus YKR091W, strain srl3, stronger effect = lower value 0.593 | locus YLL001W, strain dnm1, stronger effect = lower value 0.338 | locus YLL026W, stronger effect = lower value 0.226 | locus YLL041C, strain sdh2, stronger effect = lower value 0.379 | locus YLR027C, strain aat2, stronger effect = lower value 0.267 | locus YLR113W, strain HOG1, stronger effect = lower value 0.396 | locus YLR221C, strain rsa3, stronger effect = lower value 0.113 | locus YLR258W, strain gsy2, stronger effect = lower value 0.333 | locus YLR262C, strain YPT6 (second series), stronger effect = lower value 0.289 | locus YLR320W, strain mms22, stronger effect = lower value 0.123 | locus YLR342W, strain FKS1, stronger effect = lower value 0.248 | locus YLR357W, strain rsc2, stronger effect = lower value 0.717 | locus YLR370C, strain arc18, stronger effect = lower value 0.72 | locus YLR384C, strain iki3, stronger effect = lower value 0.605 | locus YML120C, strain ndi1, stronger effect = lower value 0.221 | locus YMR058W, strain fet3, stronger effect = lower value 0.152 | locus YMR125W, strain sto1, stronger effect = lower value 0.156 | locus YMR129W, stronger effect = lower value 0.546 | locus YMR205C, strain PFK2, stronger effect = lower value 0.178 | locus YMR231W, strain pep5, stronger effect = lower value 0.522 | locus YNL071W, strain lat1, stronger effect = lower value 0.0772 | locus YNL183C, strain NPR1, stronger effect = lower value 0.475 | locus YNL209W, strain ssb2, stronger effect = lower value 0.606 | locus YNL248C, strain rpa49, stronger effect = lower value 0.319 | locus YNL322C, strain KRE1 (second series), stronger effect = lower value 0.462 | locus YNR049C, strain mso1, stronger effect = lower value 0.594 | locus YOR001W, strain rrp6, stronger effect = lower value 0.349 | locus YOR070C, strain gyp1, stronger effect = lower value 0.309 | locus YOR080W, strain dia2, stronger effect = lower value 0.71 | locus YOR083W, strain WHI5, stronger effect = lower value 0.38 | locus YOR106W, strain vam3, stronger effect = lower value 0.391 | locus YOR231W, strain MKK1, stronger effect = lower value 0.464 | locus YOR265W, strain rbl2, stronger effect = lower value 0.425 | locus YOR270C, strain vph1, stronger effect = lower value 0.191 | locus YOR290C, strain snf2, stronger effect = lower value 0.145 | locus YPL051W, strain arl3, stronger effect = lower value 0.29 | locus YPL078C, strain atp4, stronger effect = lower value 0.166 | locus YPL106C, strain sse1, stronger effect = lower value 0.483 | locus YPL240C, strain hsp82, stronger effect = lower value 0.275 | locus YPL256C, strain CLN2, stronger effect = lower value 0.551
